Source: PubChem BioAssay (National Center for Advancing Translational Sciences (NCATS))
This is a sample that favours compounds with a hit; in the whole collection about 7.5% have one here.
Rab9 prom act – Rab9 promoter activation. Huh7 Rab9 promoter-luciferase reporter, luminescence, 24 h. Potency, µM (titrated, usually from 9.22 µM), for inactives: at the highest dose activation, negative = inhibition, actives largely listed as activators. actives 2.8% (n = 320,000). AID 485297; note: % of control where 0% means no effect; nearly all actives have a fitted effect of over 60% in size
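Huh7 cells stably carrying Rab9 promoter–luciferase reporter, plated 1500 cells/well, compound added after 2 h and incubated 24 h at 37 °C; luciferase luminescence then read after 10 min with detection reagent.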
SMN2 splice up – SMN2 splice variant enhancement | HEK293 SMN2-luciferase splicing reporter, luminescence, 30-36 h | Potency, µM (series often up to 46.1 µM), without a hit: top-dose activity change, positive = activation, hits mostly activators | actives 2.8% (n = 210,000) | AID 1458; note: % of control where 0% means no effect; nearly all actives have a fitted effect of over 55% in size
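HEK293 cells carry an SMN2 […]–luciferase reporter in which exon 7 inclusion puts luciferase in frame. Cells were plated 10-12 h before compound addition, then incubated 30-36 h at 37C. ONE-Glo luminescence was read; sodium butyrate at 4.5 mM final served as control.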
ELG1 genotoxic – induces genotoxicity in HEK293T cells with luciferase-tagged ELG1 | actives 1.3% (n = 330,000) | Potency, µM (highest dose often 46 µM), inactives show at the top dose activity change, positive = activation, hits mostly activators | HEK293T ELG1-luciferase reporter, luminescence, 16 h; note: % of control where 0% means no effect; nearly all actives have a fitted effect of over 60% in size
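HEK293T cells expressing luciferase-tagged ELG1 were treated with compound or DMSO for 16 hr at 37°C. Luciferase activity was then read after 30 min with ONE-Glo at room temperature; rising signal flags genetic stress.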
NPC1 promoter act – NPC1 promoter activation. Potency, µM (series often up to 9.22 µM), for inactives: at the highest dose activation, most hits filed as activators. actives 2.4% (n = 320,000). Huh7 NPC1 promoter luciferase reporter, 24 h; note: % of control where 0% means no effect; nearly all actives have a fitted effect of over 60% in size
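Stable NPC1-promoter luciferase Huh7 line; cpd (DMSO) 24 h, 37 °C, 5% CO2; Amplite luciferase reagent 10 min RT; luminescence readout. qHTS format.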
FLuc modulator – firefly luciferase modulation, counter-screen for miR-21 project; actives 6.9% (n = 360,000); purified FLuc, Km substrates, luminescence inhibition; P08659; Potency, µM (top dose mostly 57.5 µM), for inactives: at the highest dose activity change, negative = inhibition, hits mostly inhibitors;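 note: plate controls were vehicle for no effect and reference inhibitor for full effect; nearly all actives have a fitted effect of over 55% in size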
Target sequence (P08659 whole entry, looked up): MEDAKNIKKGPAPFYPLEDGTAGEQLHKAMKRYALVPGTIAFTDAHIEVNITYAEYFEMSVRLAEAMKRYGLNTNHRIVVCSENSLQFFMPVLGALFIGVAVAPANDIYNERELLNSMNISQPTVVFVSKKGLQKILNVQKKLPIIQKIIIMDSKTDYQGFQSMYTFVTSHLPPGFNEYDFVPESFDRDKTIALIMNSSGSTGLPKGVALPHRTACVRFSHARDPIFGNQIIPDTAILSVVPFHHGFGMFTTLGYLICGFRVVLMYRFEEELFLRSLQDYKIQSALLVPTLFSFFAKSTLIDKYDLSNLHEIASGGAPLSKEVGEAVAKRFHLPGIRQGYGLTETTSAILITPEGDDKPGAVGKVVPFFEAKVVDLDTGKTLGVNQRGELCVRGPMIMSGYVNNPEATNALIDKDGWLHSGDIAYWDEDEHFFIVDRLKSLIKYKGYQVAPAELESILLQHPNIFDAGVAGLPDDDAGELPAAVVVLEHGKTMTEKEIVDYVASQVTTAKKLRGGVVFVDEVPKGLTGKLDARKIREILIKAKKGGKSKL
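Biochemical qHTS of compounds, final roughly 60 µM downward over six points, against 10 nM purified firefly luciferase using Km concentrations of substrates (10 uM D-luciferin, 10 uM ATP) in Tris acetate pH 7.5 buffer; luminescence output.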
KinaseGlo FLuc – Kinase-Glo luciferase inhibition (counter-screen). Kinase-Glo luciferase, ATP luminescence, 8 min. Potency, µM (top dose mostly 38.3 µM), without a hit: top-dose activity change, negative = inhibition, most hits filed as inhibitors. actives 0.28% (n = 200,000). AID 1379; note: % is set by controls: 0 for no effect and ±100 for the full control effect; nearly all actives have a fitted effect of over 60% in size
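Luminescence was the read-out, taken after 8-minute incubation at ambient temperature. Luciferase turned over luciferin with 10 uM ATP in imidazole pH 7.2 buffer containing KCl, MgCl2, Tween 20 and BSA.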
* hit, by the source's call. Calls come from the whole dose curve; as a rule, active = well fitted curve in the direction sought with a large enough effect; inconclusive = small, poorly fitted or top-dose-only effect, or another doubt; inactive = no such curve, though single readings can be large; an effect the other way counts as inactive or inconclusive. Potency is the fitted concentration of half-maximal effect.

`O=C(Nc1nc2ccccc2[nH]1)c1cccc(Cl)c1` gave Rab9 prom act 0.71µM*, ELG1 genotoxic 16µM*, NPC1 promoter act 1µM* and FLuc modulator 2.1µM*.
COc1ccccc1Nc1ncc2c(n1)CCN(Cc1cc(F)cc(F)c1)C2 was read as FLuc modulator 1%.
For c1csc(-c2nc(N3CCCCC3)no2)c1 the results were Rab9 prom act 1.6µM*, ELG1 genotoxic 15µM*, NPC1 promoter act 2.2µM* and FLuc modulator 6.7µM*.
Screening CCC(=O)Nc1ccc2c(c1)C(=O)N(C)C2=O returned Rab9 prom act 18%, SMN2 splice up 2%, ELG1 genotoxic -7%, NPC1 promoter act -3%, FLuc modulator 1% and KinaseGlo FLuc 1%.
For COC(=O)CCC(=O)COc1ccc(OC)cc1C#N the results were Rab9 prom act 2.5µM*, ELG1 genotoxic inconclusive, NPC1 promoter act inconclusive and FLuc modulator inconclusive.
For Nc1nc(Nc2ccc(Cl)cc2)nc(NCCO)c1[N+](=O)[O-] the results were Rab9 prom act -2%, ELG1 genotoxic 10%, NPC1 promoter act inconclusive and FLuc modulator -18%.
`CC(C)OC(=O)CSc1nc2cc3c(cc2cc1C#N)OCO3` gave Rab9 prom act inconclusive, SMN2 splice up inconclusive, ELG1 genotoxic inconclusive, NPC1 promoter act 4µM*, FLuc modulator 0% and KinaseGlo FLuc 0%.
Screening CSc1cccc(NC(=O)Nc2ccccc2)c1 returned Rab9 prom act 29%, SMN2 splice up inconclusive, ELG1 genotoxic inconclusive, NPC1 promoter act 29%, FLuc modulator 13µM* and KinaseGlo FLuc -5%.
For Cc1ccc(Cl)cc1N1CCN(C(=O)C2CCN(S(=O)(=O)Cc3ccccc3)CC2)CC1 the results were FLuc modulator 4%.
For O=C(Nc1cnc2ccccc2c1)N1CCCCC1 the results were Rab9 prom act 1.3µM*, SMN2 splice up 14µM*, ELG1 genotoxic inconclusive, NPC1 promoter act 1.3µM*, FLuc modulator 9.5µM* and KinaseGlo FLuc -6%.
`COC(=O)CCC(=O)COc1ccccc1C#N` gave Rab9 prom act 6%, SMN2 splice up -3%, ELG1 genotoxic inconclusive, NPC1 promoter act -1%, FLuc modulator -12% and KinaseGlo FLuc 5%.
`CCCCCOC(=O)CSc1ncnc2sc3c(c12)CCC(C)C3` (stereo not drawn) gave SMN2 splice up 3% and FLuc modulator -3%.
O=[N+]([O-])c1ccc(C(O)CSC(=S)N2CCCCC2)cc1 (stereo not drawn) was read as Rab9 prom act 25%, ELG1 genotoxic 17%, NPC1 promoter act 2.8µM* and FLuc modulator 17µM*.
CCNC(=O)n1cc(-n2cncn2)c(-c2ccc(Cl)cc2)n1 was read as Rab9 prom act -6%, SMN2 splice up 1%, ELG1 genotoxic 4%, NPC1 promoter act -2%, FLuc modulator -1% and KinaseGlo FLuc 0%.
CS/C(Nc1cc(Cl)ccc1Cl)=C(/C#N)C(=O)c1ccco1 was read as Rab9 prom act inconclusive, ELG1 genotoxic 21µM*, NPC1 promoter act inconclusive and FLuc modulator 2.1µM*.
For COc1ccc2c(C(=O)c3ccc(C)cc3)n(Cc3ccc(C(N)=O)cc3)[n+]([O-])c2c1 the results were Rab9 prom act inconclusive, ELG1 genotoxic inconclusive, NPC1 promoter act inconclusive and FLuc modulator 13µM*.
For O=C(COc1ccc(S(=O)(=O)Nc2ccccc2)cc1)NCc1ccncc1 the results were Rab9 prom act 0%, SMN2 splice up -15%, ELG1 genotoxic -4%, NPC1 promoter act -43%, FLuc modulator 1% and KinaseGlo FLuc 2%.
`O=C(Cc1ccc(Cl)cc1)Nc1ncc([N+](=O)[O-])s1` gave Rab9 prom act 1.4µM*, SMN2 splice up -57%, ELG1 genotoxic -2%, NPC1 promoter act 4%, FLuc modulator 15µM* and KinaseGlo FLuc 0%.
For Cc1ccc(/C=N/c2sc3c(c2C#N)CCC3)s1 the results were Rab9 prom act inconclusive, SMN2 splice up 7.1µM*, ELG1 genotoxic inconclusive, NPC1 promoter act inconclusive, FLuc modulator 0.67µM* and KinaseGlo FLuc -13%.
Cc1ccc(NC(=S)Nc2cc(C)on2)cc1 was read as Rab9 prom act 2.8µM*, ELG1 genotoxic inconclusive, NPC1 promoter act 1.4µM* and FLuc modulator 27µM*.
O=C(N/N=C/c1ccc(N2CCOCC2)cc1)c1ccc(NS(=O)(=O)c2cccs2)cc1 was read as Rab9 prom act 0%, SMN2 splice up -3%, ELG1 genotoxic -1%, NPC1 promoter act 1%, FLuc modulator 7.6µM* and KinaseGlo FLuc 2%.
`O=c1c(N2CCc3ccccc3C2)csc2ccc(Br)cc12` gave FLuc modulator 9.5µM*.
O=C(N/N=C/c1ccc(N2CCOCC2)cc1)c1ccccc1NS(=O)(=O)c1cccs1 was read as Rab9 prom act 2%, SMN2 splice up 27%, ELG1 genotoxic 0%, NPC1 promoter act 0%, FLuc modulator inconclusive and KinaseGlo FLuc 0%.
For O=c1cc(-c2ccccc2Cl)oc2cc(O)cc(O)c12 the results were Rab9 prom act 12%, SMN2 splice up -5%, ELG1 genotoxic 5%, NPC1 promoter act 7%, FLuc modulator 27µM* and KinaseGlo FLuc 0%.
O=C1Nc2ccccc2N(O)N1c1cc(-c2ccc(Cl)cc2)[nH]n1 was read as Rab9 prom act -4%, SMN2 splice up -5%, ELG1 genotoxic -4%, NPC1 promoter act 0%, FLuc modulator 8.5µM* and KinaseGlo FLuc 1%.
Screening CCOc1ccc(CN2C(=O)c3ccccc3Sc3ccc(C(=O)OC)cc32)cc1 returned FLuc modulator 0%.
`CCCN(C(=O)c1sc2nc3n(c(=O)c2c1C)CCCC3)c1ccccc1C` gave FLuc modulator -10%.
